Compound activity: PubChem BioAssay, National Center for Advancing Translational Sciences (NCATS)
This is a sample that favours compounds with a hit; in the whole collection about 21% have one here.
Pf growth 96h = Primary qHTS for delayed death inhibitors of the malarial parasite plastid, 96 hour incubation. 320,000 compounds, 6.9% hits. P. falciparum luciferase reporter growth, 96 h. Potency, µM (doses to about 28.7 µM), for the others: at the top dose activity change, negative = inhibition, most hits filed as inhibitors; also: potency is read from the fitted curve at half-maximal effect; % is scaled to controls: 0 for no effect and ±100 for the full control effect
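Readout is luminescence from an integrated firefly luciferase in P. falciparum. Red cells, 2% hematocrit and 0.05% parasitemia final, were cultured with compound through two parasite generations (96 hours) at 37 C, 5% CO2.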
Pf growth 48h = Primary qHTS for delayed death inhibitors of the malarial parasite plastid, 48 hour incubation. P. falciparum luciferase growth in erythrocytes, 48 h. Potency, µM (highest dose often 28.7 µM), inactives show top-dose activity change, negative = inhibition, usual class: inhibitors. 310,000 compounds, 5.9% hits. AID 504832, 2011; also: potency is read from the fitted curve at half-maximal effect; % is scaled to controls: 0 for no effect and ±100 for the full control effect
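Read-out is firefly luciferase luminescence from an integrated reporter in P. falciparum, so falling signal marks reduced parasite growth. Infected erythrocytes were at 2% hematocrit and 0.1% parasitemia (final) in Albumax-supplemented RPMI 1640.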
Shiga toxin inh = A qHTS for Small Molecule Inhibitors of Shiga Toxin; Vero cells, Shiga toxin protein synthesis inhibition reporter; inhibition, % at 38.7 µM; 290,000 compounds, 9.2% hits; in the data active = inhibition mostly above about 28%, no sharp cut-off; inactive = mostly below about 43%; also: 0% is about no effect
Cycloheximide cs = Cycloheximide Counterscreen for Small Molecule Inhibitors of Shiga Toxin | cell reporter, cycloheximide protein synthesis inhibition counterscreen | max response, % | 300,000 compounds, 12% hits | AID 2314, 2010; in the data active = max response mostly above about 13%, no sharp cut-off; inactive = mostly below about 14%; also: read at 38.3 µM for the half of the compounds with a filed dose; 0% is about no effect
NS1 function inh = qHTS Assay for Inhibitors of Influenza NS1 Protein Function; Potency, µM (titrated, usually from 46.1 µM), for inactives: top-dose activity, positive = more growth; 270,000 compounds, 0.4% hits; calls by dose curve; also: potency is read from the fitted curve at half-maximal effect; actives are rising curves; nearly all actives have a fitted effect of over 50% in size
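A cell-based growth assay was used: compounds that relieve NS1-induced slow growth of budding yeast raise OD600. Assay medium was yeast nitrogen base with ammonium sulphate and -URA supplement, pH 6.0, with 2% galactose.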
FBPA Giardia inh = qHTS Assay for Inhibitors of Fructose-1,6-bisphosphate Aldolase from Giardia Lamblia | 290,000 compounds, 0.71% hits | A8B2U2 | Potency, µM (series often up to 59.6 µM), inactives show at the highest dose activity, negative = inhibition, usual class: inhibitors | purified Giardia FBPA | AID 2451, 2010; also: potency is read from the fitted curve at half-maximal effect; % is scaled to controls: 0 for no effect and ±100 for the full control effect; nearly all actives have a fitted effect of over 55% in size
Target sequence (A8B2U2 whole entry, looked up): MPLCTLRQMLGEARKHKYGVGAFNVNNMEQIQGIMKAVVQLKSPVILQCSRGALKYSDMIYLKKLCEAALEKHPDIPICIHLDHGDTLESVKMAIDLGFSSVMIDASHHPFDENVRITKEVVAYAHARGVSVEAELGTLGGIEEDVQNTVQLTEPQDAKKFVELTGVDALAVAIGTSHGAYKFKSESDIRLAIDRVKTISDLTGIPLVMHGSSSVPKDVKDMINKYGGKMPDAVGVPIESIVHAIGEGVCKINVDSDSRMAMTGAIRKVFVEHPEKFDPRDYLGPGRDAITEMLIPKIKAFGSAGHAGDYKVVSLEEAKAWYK
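Giardia FBPA (40 nM reagent) was preincubated 10 min at RT with compound (up to 57.5 uM final), then substrate plus GAPDH/TPI/NAD/arsenate coupling system with diaphorase/resazurin was added; resorufin fluorescence (525/598 nm) was read after 20 min.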
Numbers without * were called inactive; ? = inconclusive; / = not tested or not shown; [ ] = another dose, or the depositor's remark. Unless noted, calls follow the shape of the dose curve; as a rule, active = well fitted curve in the direction sought with a large enough effect; inconclusive = small, poorly fitted or top-dose-only effect, or another doubt; inactive = no such curve, though single readings can be large; an effect the other way counts as inactive or inconclusive.

SMILES	Pf growth 96h	Pf growth 48h	Shiga toxin inh	Cycloheximide cs	NS1 function inh	FBPA Giardia inh
N#C/C(=C(/O)CN1CCOCC1)c1nc2ccccc2s1	-3%	12%	55	10	2%	-12%
Cc1ccc(/C=N/c2sc3c(c2C(N)=O)CCCC3)o1	?	278%	60*	37*	/	-13%
[O]=[Bi][O][Bi]=[O]	-14%	-15%	/	/	/	/
C[C@@H](C(=O)Nc1ccc2ccccc2c1)[C@H]1C[C@]1(C)[C@H](NS(=O)(=O)c1ccc2ccccc2c1)c1ccccc1	/	/	/	/	/	0%
COc1ccc(Cl)cc1Nc1nc(-c2sc(NC(=O)CC(C)C)nc2C)cs1	9.3µM*	10µM*	-12	-1	0%	4%
COC(=O)c1ccc(O)c(Sc2cc(C(=O)OC)ccc2O)c1	-26%	9%	-6	7	-26%	1%
CC(=Nc1ccccc1C)C1=C(O)CSC1=O	/	12%	-6	1	-3%	-17%
COC(=O)c1sccc1NC(=O)C1CC1	10%	33%	-6	1	9%	0%
COc1ccc(NC(C)=O)cc1NC(=O)c1cccc(S(=O)(=O)N2CCc3ccccc32)c1	?	13µM*	/	/	/	/
CCOC(=O)c1nn(-c2ccccc2C)c(=O)cc1OCC(=O)Nc1cccc(OC)c1	2%	20%	/	/	/	/
COc1ccc2oc(-c3ccc(C)c(NC(=O)CSc4ccc(Cl)cc4)c3)nc2c1	92%	40%	65*	25*	-11%	2%
CCCCOc1ccc(OCCNC(=O)c2ccco2)cc1	?	9.3µM*	57*	20	-16%	-11%
Cc1ccc(NC(=O)c2snc3ccc(Cl)cc23)cc1C	0%	202%	32*	38*	4%	2%
CN(C)C(=O)Oc1ccnc2cc(Cl)ccc12	17%	-15%	-2	2	-4%	-9%
CCOC(=O)N=Nc1c(O)n(Cc2ccccc2)c2ccccc12	20%	-8%	46*	29*	/	-2%
C/C(=N\NC(=O)c1ccc2c(c1)OCCO2)c1ccccc1	438%	-29%	52*	21*	-1%	-3%
CC(=O)Nc1ccc2nc(SCC(=O)N3CCOCC3)sc2c1	0%	19%	3	15	/	0%
O=C(c1ccccc1)c1ccc(OCC(O)CNCc2cccc(Cl)c2)cc1 (configuration not stated)	-27%	-27%	2	1	-5%	?
O=C(c1ccc(Br)cc1)N(Cc1ccco1)C1CCS(=O)(=O)C1 (configuration not stated)	?	14%	20	-3	-17%	/
CC/C(=N/Nc1cccc(Cl)c1)c1cnnc(SC)n1	?	?	-2	-2	9%	-5%
Oc1c(I)cc(Cl)c2cccnc12	?	?	-14	-3	-39%	10%
CC(C)(C)N/N=C1\CC(c2ccccc2)Oc2ccccc21 (configuration not stated)	?	?	15	10	-25%	13%
NC1(C(=O)NC2(C(=O)O)CCCC2)CCCC1	/	/	/	/	-3%	/
COc1ccc(C(=O)NC23CC4CC(CC(C4)C2)C3)cc1	14%	-2%	16	4	0%	-5%
CC(C)CC(NC(=O)CCl)c1ccccc1 (configuration not stated)	?	-11%	16	1	7%	-2%
O=C1c2ccccc2C(=O)C1c1ccc2ccccc2n1	?	208%	78*	34*	-12%[9.22 µM]	0%
O=C(COc1ccccc1[N+](=O)[O-])N1CCN(S(=O)(=O)c2ccccc2)CC1	-25%	0%	26	7	-5%	4%
O=C(Nc1cccc(-c2cn3c(n2)SCC3)c1)c1ccc2c(c1)OCO2	210%	55%	116*	31	/	-10%
O=[N+]([O-])c1ccc(NC(=S)NCCc2ccccc2)cc1	-1%	?	64*	28*	-35%	-2%
NS(=O)(=O)c1ccc(NC(=S)NC(=O)C2CCCCC2)cc1	1%	4%	2	6	4%	-5%
